In PubChem BioAssay (Tox21):
Activity calls are given as the source filed them. Unless noted, calls follow the shape of the dose curve; as a rule, active = well fitted curve in the direction sought with a large enough effect in the repeat runs; inconclusive = weak or mixed curves; inactive = no such curve, though single readings can be large; an effect the other way counts as inactive or inconclusive.

What was measured:
[1] = qHTS assay to identify small molecule antagonists of the thyroid receptor (TR) signaling pathway - cell viability counter screen (AID 743064); also: nearly all actives have a fitted effect of over 50% in size; also: potency is read from the fitted curve at half-maximal effect
Method in brief: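 CellTiter-Fluor readout, 30 min at 37 °C/5% CO2, following 23.5 h incubation of GH3.TRE-Luc cells with test compound and 1 nM T3 (final).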

[2] = qHTS assay to identify small molecule antagonists of the thyroid receptor (TR) signaling pathway (AID 743065); also: nearly all actives have a fitted effect of over 55% in size; also: potency is read from the fitted curve at half-maximal effect
Method in brief: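 GH3.TRE-Luc rat pituitary cells carrying two TR response elements driving luciferase were plated for 4 h, given compound plus 1 nM T3 (final), and incubated 23.5 h at 37 C. ONE-Glo luminescence measured reporter inhibition; CellTiter-Fluor fluorescence tracked cytotoxicity.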

[3] = system: thyroid hormone receptor (rat, GH3 cells); experiment: qHTS assay to identify small molecule agonists of the thyroid receptor (TR) signaling pathway (AID 743066; calls by dose curve)
[4] = biological target: Estrogen receptor (Homo sapiens) (UniProt P03372); experiment: qHTS assay to identify small molecule antagonists of the estrogen receptor alpha (ER-alpha) signaling pathway (AID 743069; active = well fitted curve in the direction sought with a large enough effect in the signal ratio in the repeat runs, not every such curve was filed as active; inconclusive = weak or mixed curves, or effect the other way; inactive = no such curve, though single readings can be large or run the other way; the % refers to the signal ratio)
Method in brief: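 HEK293 cells stably carrying an ER-alpha-UAS-bla beta-lactamase reporter were pre-cultured overnight in 2% charcoal-stripped FBS medium. Test compounds in DMSO were added together with 17beta-estradiol for 18 hr at 37C. Read-out was fluorescence after 2 hr with LiveBLAzer B/G FRET substrate at room temperature.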

[5] = qHTS assay to identify small molecule antagonists of the estrogen receptor alpha (ER-alpha) signaling pathway - cell viability counter screen (AID 743074; calls by dose curve; also: nearly all actives have a fitted effect of over 45% in size)
[6] = biological target: Estrogen receptor (Homo sapiens) (UniProt P03372); experiment: qHTS assay to identify small molecule agonists of the estrogen receptor alpha (ER-alpha) signaling pathway (AID 743075; calls by dose curve; also: potency is read from the fitted curve at half-maximal effect)
[7] = biological target: Estrogen receptor (Homo sapiens) (UniProt P03372); experiment: qHTS assay to identify small molecule agonists of the estrogen receptor alpha (ER-alpha) signaling pathway using the BG1 cell line (AID 743079); settings: BG1Luc4E2 cells, ERE-luciferase agonist, 22 h; activation: at 70.3 µM (top of the series); also: nearly all actives have a fitted effect of over 20% in size; also: potency is read from the fitted curve at half-maximal effect
[8] = qHTS assay to identify small molecule antagonists of the estrogen receptor alpha (ER-alpha) signaling pathway using the BG1 cell line - cell viability counter screen (AID 743081);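 also: compound given together with 17beta-estradiol as the ER stimulus; nearly all actives have a fitted effect of over 45% in size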; also: potency is read from the fitted curve at half-maximal effect
Aromatase (Homo sapiens) = Aromatase (Homo sapiens) (UniProt P11511); experiment: qHTS assay to identify aromatase inhibitors (AID 743083); also: nearly all actives have a fitted effect of over 55% in size; also: potency is read from the fitted curve at half-maximal effect
[9] = qHTS assay to identify aromatase inhibitors - cell viability counter screen (AID 743084);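 also: cells stimulated with testosterone during compound exposure; nearly all actives have a fitted effect of over 55% in size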; also: potency is read from the fitted curve at half-maximal effect
[10] = biological target: Aryl hydrocarbon receptor (Homo sapiens) (UniProt P35869); experiment: qHTS assay to identify small molecule that activate the aryl hydrocarbon receptor (AhR) signaling pathway (AID 743085); also: nearly all actives have a fitted effect of over 15% in size; also: potency is read from the fitted curve at half-maximal effect;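 as to activation: HG2L7.5c1 human HepG2 liver cells with stably integrated DRE-driven firefly reporter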
Method in brief: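 Stably transfected human liver carcinoma cells (HG2L7.5c1; 20 DRE-firefly luciferase) were incubated 5 h, dosed, and kept 24 h at 37C. Agonism was scored from increased luciferase luminescence.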

[11] = qHTS assay to identify small molecule that activate the aryl hydrocarbon receptor (AhR) signaling pathway - cell viability counter screen (AID 743086); also: nearly all actives have a fitted effect of over 45% in size; also: potency is read from the fitted curve at half-maximal effect
Method in brief: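 HepG2-AhR-luc (HG2L7.5c1) cells, 4000/well, were preincubated 5 h at 37C, exposed to compound in qHTS format for 24 hr at 37C, then given CellTiter-Fluor for 30 min; viability was read as fluorescence in the reporter wells.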

[12] = biological target: Peroxisome proliferator-activated receptor gamma (Homo sapiens) (UniProt P37231); experiment: qHTS assay to identify small molecule agonists of the peroxisome proliferator-activated receptor gamma (PPARg) signaling pathway (AID 743094; active = well fitted activation curve with a large enough effect in the signal ratio in the repeat runs, not every such curve was filed as active; inconclusive = weak or mixed curves, or effect the other way; inactive = no such curve, though single readings can be large or run the other way; the % refers to the signal ratio)
Method in brief: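 GeneBLAzer PPARg UAS-bla HEK293H cells carrying a stably integrated beta-lactamase reporter were pre-incubated 5 h at 37C, then exposed to compounds in DMSO for 17 h at 37C; LiveBLAzer B/G FRET substrate was added for 1 h at room temperature and fluorescence read.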

[13] = qHTS assay to identify small molecule phospholipidosis (PLD) inducers (AID 1259344; active = well fitted curve in the direction sought with a large enough effect; inconclusive = small, poorly fitted or top-dose-only effect, or another doubt; inactive = no such curve, though single readings can be large; an effect the other way counts as inactive or inconclusive)
Method in brief: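 HepG2 cells on collagen I, attached 4 h at 37 C, were co-treated with compound and LipidTOX Red dye for 24 h at 37 C, then fixed with paraformaldehyde plus Hoechst 33342 and imaged by high-content microscopy for phospholipid accumulation.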

[14] = biological target: Nuclear receptor subfamily 1 group I member 2 (Rattus norvegicus) (UniProt Q9R1A7); experiment: Rat pregnane X receptor (rPXR) activation by small molecules, qHTS assay (AID 1346983); settings: rPXR luciferase reporter cells, One-Glo luminescence, 24 h; max activation: active compounds read high; also: nearly all actives have a fitted effect of over 20% in size
Method in brief: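 Cell-based rPXR luciferase reporter assay, 2,000 cells per well, rested 5hr at 37 C before compound addition in DMSO, then 24 hr at 37 C. One-Glo reagent was added and luminescence read after 30 min at room temperature.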

[15] = biological target: Nuclear receptor subfamily 1 group I member 2 (Homo sapiens) (UniProt O75469); experiment: CYP3A4 induction through human pregnane X receptor (PXR) by small molecules, qHTS assay (AID 1346984); also: nearly all actives have a fitted effect of over 40% in size; also: potency is read from the fitted curve at half-maximal effect
Method in brief: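 DPX-2 cells (HepG2 co-transfected with PXR and CYP3A4 promoter-luciferase) treated with compounds 24 h at 37C; luciferin-IPA CYP3A4 substrate 3uM final added for 3 h, then One-Glo; luminescence read. qHTS format.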

[16] = biological target: Nuclear receptor subfamily 1 group I member 2 (Homo sapiens) (UniProt O75469); experiment: Human pregnane X receptor (PXR) activation by small molecules, qHTS assay (AID 1346985); also: nearly all actives have a fitted effect of over 40% in size
Method in brief: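 DPX-2 cells (HepG2 co-transfected with a PXR response element and a CYP3A4-promoter luciferase construct) were seeded at 2,000 per well, rested 5 hr at 37C, then exposed to DMSO-dissolved compounds for 24 hr. Activation was read as luciferase luminescence.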

[17] = qHTS assay to identify small molecule antagonists of the estrogen receptor alpha (ER-alpha) signaling pathway using the BG1 cell line (AID 743080; calls by dose curve;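 also: BG1 cells stimulated with 17beta-estradiol alongside compound; nearly all actives have a fitted effect of over 25% in size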)
Method in brief: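 After 5 days in phenol-red-free 10% charcoal-stripped FBS medium, BG1-Luc-4E2 cells were seeded, left 24 h at 37 C, co-treated with compounds and 17beta-estradiol for 21.5 h, then assayed for viability and luciferase.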
% is scaled to controls: 0 for no effect and ±100 for the full control effect.

Aryl hydrocarbon receptor (Homo sapiens), sequence (P35869 whole entry, looked up): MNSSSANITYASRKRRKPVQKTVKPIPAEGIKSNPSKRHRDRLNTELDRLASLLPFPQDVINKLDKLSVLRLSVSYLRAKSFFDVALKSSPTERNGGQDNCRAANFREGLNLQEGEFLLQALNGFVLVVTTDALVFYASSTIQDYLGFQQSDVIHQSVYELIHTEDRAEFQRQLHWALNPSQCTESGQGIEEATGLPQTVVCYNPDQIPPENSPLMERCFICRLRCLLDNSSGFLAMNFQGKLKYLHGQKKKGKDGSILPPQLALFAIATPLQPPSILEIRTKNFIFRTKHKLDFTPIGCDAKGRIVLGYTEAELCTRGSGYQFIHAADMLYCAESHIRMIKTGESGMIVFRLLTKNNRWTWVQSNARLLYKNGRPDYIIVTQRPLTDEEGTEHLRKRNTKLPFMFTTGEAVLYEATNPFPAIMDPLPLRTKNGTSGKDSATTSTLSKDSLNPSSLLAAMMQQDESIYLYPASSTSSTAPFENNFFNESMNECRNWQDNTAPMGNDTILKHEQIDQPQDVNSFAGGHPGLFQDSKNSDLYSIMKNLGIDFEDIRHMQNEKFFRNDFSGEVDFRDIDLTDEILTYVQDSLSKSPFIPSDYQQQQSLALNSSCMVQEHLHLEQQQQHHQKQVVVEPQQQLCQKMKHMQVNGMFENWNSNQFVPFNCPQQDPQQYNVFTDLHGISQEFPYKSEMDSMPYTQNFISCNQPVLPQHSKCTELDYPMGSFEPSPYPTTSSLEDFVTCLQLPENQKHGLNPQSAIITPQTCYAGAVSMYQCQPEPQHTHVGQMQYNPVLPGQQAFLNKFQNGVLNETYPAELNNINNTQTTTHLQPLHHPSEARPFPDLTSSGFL
Peroxisome proliferator-activated receptor gamma (Homo sapiens), sequence (P37231 whole entry, looked up): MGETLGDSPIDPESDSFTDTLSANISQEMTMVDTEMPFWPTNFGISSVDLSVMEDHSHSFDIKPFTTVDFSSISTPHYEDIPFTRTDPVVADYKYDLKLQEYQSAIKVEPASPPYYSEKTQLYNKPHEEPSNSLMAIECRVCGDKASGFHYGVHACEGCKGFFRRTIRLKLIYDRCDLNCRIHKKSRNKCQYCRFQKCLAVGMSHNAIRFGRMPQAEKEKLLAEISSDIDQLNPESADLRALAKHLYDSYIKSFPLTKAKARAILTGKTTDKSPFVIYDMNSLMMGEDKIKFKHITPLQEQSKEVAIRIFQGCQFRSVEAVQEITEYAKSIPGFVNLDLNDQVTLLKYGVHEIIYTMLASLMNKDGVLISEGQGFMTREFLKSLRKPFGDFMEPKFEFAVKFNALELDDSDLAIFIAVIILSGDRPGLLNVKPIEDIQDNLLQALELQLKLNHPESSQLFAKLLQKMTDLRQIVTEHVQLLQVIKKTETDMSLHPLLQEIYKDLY
Nuclear receptor subfamily 1 group I member 2 (Rattus norvegicus), sequence (Q9R1A7 whole entry, looked up): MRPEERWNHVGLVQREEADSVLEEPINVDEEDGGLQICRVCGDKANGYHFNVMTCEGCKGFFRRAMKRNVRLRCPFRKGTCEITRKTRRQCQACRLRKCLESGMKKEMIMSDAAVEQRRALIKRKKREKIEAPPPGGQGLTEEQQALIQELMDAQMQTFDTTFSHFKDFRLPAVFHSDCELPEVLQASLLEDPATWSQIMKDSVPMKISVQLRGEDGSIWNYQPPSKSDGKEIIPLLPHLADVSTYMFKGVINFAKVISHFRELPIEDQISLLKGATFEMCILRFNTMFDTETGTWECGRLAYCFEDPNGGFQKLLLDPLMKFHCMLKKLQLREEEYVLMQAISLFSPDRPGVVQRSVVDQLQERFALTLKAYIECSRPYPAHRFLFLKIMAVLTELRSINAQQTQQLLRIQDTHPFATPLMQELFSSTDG
Aromatase (Homo sapiens), sequence (P11511 whole entry, looked up): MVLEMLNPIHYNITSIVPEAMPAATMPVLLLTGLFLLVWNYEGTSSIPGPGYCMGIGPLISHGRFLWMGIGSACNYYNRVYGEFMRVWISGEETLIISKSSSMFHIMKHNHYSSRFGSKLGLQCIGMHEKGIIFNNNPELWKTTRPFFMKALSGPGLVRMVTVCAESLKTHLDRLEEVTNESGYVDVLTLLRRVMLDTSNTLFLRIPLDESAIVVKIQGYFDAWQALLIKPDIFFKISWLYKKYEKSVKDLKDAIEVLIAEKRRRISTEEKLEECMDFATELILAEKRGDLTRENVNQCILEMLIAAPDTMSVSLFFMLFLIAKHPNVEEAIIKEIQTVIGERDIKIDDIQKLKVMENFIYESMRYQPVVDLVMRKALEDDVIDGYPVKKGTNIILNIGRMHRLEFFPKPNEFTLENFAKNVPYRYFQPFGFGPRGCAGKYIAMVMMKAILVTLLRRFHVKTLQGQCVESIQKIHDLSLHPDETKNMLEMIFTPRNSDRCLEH
Estrogen receptor (Homo sapiens), sequence (P03372 whole entry, looked up): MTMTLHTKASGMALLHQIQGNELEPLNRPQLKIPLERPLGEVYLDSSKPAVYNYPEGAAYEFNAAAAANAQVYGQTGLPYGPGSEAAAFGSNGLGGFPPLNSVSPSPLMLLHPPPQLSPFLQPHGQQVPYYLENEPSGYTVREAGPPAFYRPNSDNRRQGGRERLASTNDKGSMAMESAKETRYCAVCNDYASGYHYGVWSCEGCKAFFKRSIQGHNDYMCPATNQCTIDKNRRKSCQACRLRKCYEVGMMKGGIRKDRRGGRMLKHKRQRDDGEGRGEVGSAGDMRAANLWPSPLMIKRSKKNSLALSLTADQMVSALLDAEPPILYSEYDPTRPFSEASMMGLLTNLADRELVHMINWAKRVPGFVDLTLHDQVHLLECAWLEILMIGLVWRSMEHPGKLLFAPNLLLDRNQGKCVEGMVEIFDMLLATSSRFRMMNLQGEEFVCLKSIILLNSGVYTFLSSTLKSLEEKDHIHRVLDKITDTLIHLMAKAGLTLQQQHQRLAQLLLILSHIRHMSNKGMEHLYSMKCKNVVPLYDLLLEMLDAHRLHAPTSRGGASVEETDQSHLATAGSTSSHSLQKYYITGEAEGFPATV

S=C=Nc1ccc(N=C=S)cc1
active: Potency [6] 15.1 µM [inconclusive] | Potency [7] 1.06 µM
inactive: Potency [1] | Potency [2] | Potency [3] | Potency [4] | Potency [5] | Potency [8] | Potency (Aromatase (Homo sapiens)) | Potency [9] | Potency [10] | Potency [11] | Potency [12] | Potency [13] | max activation [14] -1.24% | Potency [15] | Potency [16]

CC(C)(C)CC(C)(C)c1cc(Cc2cc(C(C)(C)CC(C)(C)C)cc(-n3nc4ccccc4n3)c2O)c(O)c(-n2nc3ccccc3n2)c1
inactive: Potency [1] | Potency [2] | Potency [3] | Potency [4] | Potency [5] | Potency [6] | Potency [17] | Potency [8] | Potency (Aromatase (Homo sapiens)) | Potency [9] | Potency [10] | Potency [11] | Potency [13] | max activation [14] -3.34% | Potency [15] | Potency [16]

O=C1N=C2SCCN2C(=O)C1Cc1ccc(Cl)cc1 (stereo unspecified)
inactive: Potency [1] | Potency [2] | Potency [3] | Potency [5] | Potency [8] | Potency [13] | max activation [14] -2.07% | Potency [15] | Potency [16]

CC(C)[C@@H](N)C(=O)O
inactive: Potency [1] | Potency [2] | Potency [3] | Potency [5] | Potency [6] | Potency [7] | Potency [17] | Potency [8] | Potency (Aromatase (Homo sapiens)) | Potency [9] | Potency [10] | Potency [11] | Potency [12] | Potency [13] | max activation [14] 2.42% | Potency [15] | Potency [16]

CCCOc1cc(N)ccc1C(=O)OCCN(CC)CC
inactive: Potency [1] | Potency [2] | Potency [3] | Potency [4] | Potency [5] | Potency [6] | Potency [7] | Potency (Aromatase (Homo sapiens)) | Potency [9] | Potency [10] | Potency [11] | Potency [12] | Potency [13] | max activation [14] 2.87% | Potency [15] | Potency [16]

O=C(Nc1ccc(O)cc1)c1ccccc1O
inactive: Potency [1] | Potency [2] | Potency [3] | Potency [4] | Potency [5] | Potency [6] | Potency [8] | Potency (Aromatase (Homo sapiens)) | Potency [9] | Potency [11] | Potency [12] | Potency [13] | max activation [14] 3.27% | Potency [16]
active: Potency [7] 13.3 µM | Potency [10] 23.7 µM | Potency [15] 11.2 µM

CCCCC[C@H](O)/C=C/[C@@H]1[C@H]2C/C(=C/CCCC(=O)O)O[C@H]2C[C@H]1O
inactive: Potency [1] | Potency [2] | Potency [3] | Potency [5] | Potency [7] | Potency (Aromatase (Homo sapiens)) | Potency [9] | Potency [10] | Potency [11] | Potency [12] | Potency [13] | max activation [14] -0.736% | Potency [15] | Potency [16]

C[C@@H](O)[C@H]1C(=O)N2C(C(=O)[O-])=C(SC3Cn4cnc[n+]4C3)[C@H](C)[C@H]12 (stereo partly specified)
inactive: Potency [1] | Potency [2] | Potency [3] | Potency [5] | Potency [8] | Potency (Aromatase (Homo sapiens)) | Potency [9] | Potency [10] | Potency [11] | Potency [12] | Potency [13] | max activation [14] 0.401% | Potency [15] | Potency [16]

O=S(=O)(O)c1cc(O)c2c(N=Nc3ccc(Nc4ccccc4)c4c(S(=O)(=O)O)cccc34)cc(S(=O)(=O)O)cc2c1
active: Potency [1] 26.6 µM | Potency [2] 23.7 µM | Potency [8] 15 µM | Potency (Aromatase (Homo sapiens)) 23.7 µM | Potency [9] 16.8 µM | Potency [11] 11.9 µM
inactive: Potency [3] | Potency [4] | Potency [5] | Potency [6] | Potency [12] | Potency [13] | max activation [14] -12% | Potency [15] | Potency [16]

CCN(CC)CCOc1ccccc1OC
inactive: Potency [1] | Potency [2] | Potency [3] | Potency [5] | Potency [8] | Potency (Aromatase (Homo sapiens)) | Potency [9] | Potency [10] | Potency [11] | Potency [12] | Potency [13] | max activation [14] -0.861% | Potency [15] | Potency [16]

CCOC(=O)[C@@H](N)CS
inactive: Potency [1] | Potency [2] | Potency [3] | Potency [4] | Potency [5] | Potency [6] | Potency [8] | Potency (Aromatase (Homo sapiens)) | Potency [9] | Potency [11] | Potency [12] | Potency [13] | max activation [14] -2.02% | Potency [15] | Potency [16]
active: Potency [7] 29.8 µM

Cc1ncc(COP(=O)(O)O)c(CN)c1O
inactive: Potency [1] | Potency [2] | Potency [3] | Potency [4] | Potency [6] | Potency [7] | Potency [8] | Potency (Aromatase (Homo sapiens)) | Potency [9] | Potency [10] | Potency [11] | Potency [12] | PLD induction [13] -1.52% [at 7.66 µM] | max activation [14] 0.341% | Potency [15] | Potency [16]
